SMILES strings stand for the structures. The source made the active and inactive calls.

For this experiment, the target named is Dihydroorotate dehydrogenase (quinone), mitochondrial (Plasmodium falciparum (isolate 3D7)) (UniProt Q08210). Put plainly: PfDHODH enzyme inhibitors, primary screen, biochemical, C-terminal His tag, absorbance 600 nm (AID 1175).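 Further: recombinant parasite enzyme with a five histidine tag at its C terminus; test concentration not given here.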 Particulars: DCIP absorbance 600 nm, higher = more signal, called active from +8 up or from −8 down.
Dihydroorotate dehydrogenase (quinone), mitochondrial (Plasmodium falciparum (isolate 3D7)), sequence (Q08210 whole entry, looked up): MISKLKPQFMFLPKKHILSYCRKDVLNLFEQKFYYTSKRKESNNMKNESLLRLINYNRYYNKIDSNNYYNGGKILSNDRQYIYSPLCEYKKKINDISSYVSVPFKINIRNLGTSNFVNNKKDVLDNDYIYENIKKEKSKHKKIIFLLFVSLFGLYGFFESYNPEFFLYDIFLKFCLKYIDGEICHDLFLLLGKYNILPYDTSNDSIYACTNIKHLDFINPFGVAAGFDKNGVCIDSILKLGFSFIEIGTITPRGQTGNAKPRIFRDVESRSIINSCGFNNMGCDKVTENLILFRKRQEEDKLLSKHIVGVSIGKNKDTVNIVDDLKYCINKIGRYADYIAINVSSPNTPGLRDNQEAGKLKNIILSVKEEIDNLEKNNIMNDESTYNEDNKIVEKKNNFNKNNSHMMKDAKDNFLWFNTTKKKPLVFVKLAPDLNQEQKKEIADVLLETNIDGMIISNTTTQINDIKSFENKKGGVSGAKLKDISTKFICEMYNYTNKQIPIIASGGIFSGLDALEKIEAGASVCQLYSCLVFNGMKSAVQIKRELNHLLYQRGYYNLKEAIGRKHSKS
In the case of `C=C(/C(=C/C[C@H](OC(C)=O)c1ccc(CO)o1)c1cc(C(=O)OC)ccc1OC)C(C)C`, the composite z-score was -3.65 (inactive).

Take `COC(=O)[C@@]1(Cc2ccccc2)N=C(c2ccc(OCCCO)cc2)O[C@H]1c1ccccc1`: the composite z-score was 1.14 (inactive).

Regarding `CC(C)C[C@@H]1NC(=O)[C@@H]2C[C@H](C(=O)NCc3ccc(F)cc3)[C@H](c3cccc(OCCO)c3)N2C1=O`, the composite z-score was -1.26 (inactive).

Turning to `O=C1c2ccccc2[C@](Cc2ccccc2I)(C(=O)NCCN2CCOCC2)[C@H](c2ccc(CO)cc2)N1C1CCCCC1`, the composite z-score is -0.119 (inactive).

For `O=C1c2ccccc2[C@](Cc2ccccc2I)(C(=O)NCCN2CCOCC2)[C@H](c2ccc(CO)cc2)N1Cc1ccccc1Cl`, the composite z-score is -0.0768 (inactive).

Turning to `CC(C)C(=C=CC[C@@H](O)c1ccc(OCCO)cc1)C[C@@H](O)COCc1ccccc1`, the composite z-score is -2.2 (inactive).

In the case of `COC(=O)[C@]1(CCC(=O)OC(C)(C)C)N=C(c2ccc(OCCCO)cc2)O[C@@H]1c1ccccc1CN=[N+]=[N-]`, the composite z-score was 0.965 (inactive).

Take `NC(=O)NCC#Cc1ccc2c(c1)[C@]1(C(=O)N2)[C@H](c2ccccc2OCCO)N2[C@H](c3ccccc3)[C@H](c3ccccc3)OC(=O)[C@H]2[C@@H]1C(=O)Nc1nc2ccccc2s1`: the composite z-score is -1.12 (inactive).

As to `C=CCC(OC(C)=O)[C@@H]1[C@@H](N(Cc2ccc(-c3ccccc3)cc2)C(=O)Cc2ccc(OC)cc2)c2cc(OCCCO)ccc2N1C(=O)Cc1ccc2ccccc2c1` (stereo not given in full), the composite z-score was 0.0513 (inactive).

On to `C=C(CCCC)C(=O)CC[C@@H](OC(=O)c1ccccc1-c1ccccc1C(=O)O)c1ccc(OCCO)cc1`, for which the composite z-score was -1.25 (inactive).

`CCCC[C@@H]1C[C@H]1[C@@H](NC(=O)c1ccco1)c1ccccc1C(F)(F)F`: the composite z-score was -0.265 (inactive).

For the molecule `CCOC(=O)C[C@H]1[C@H](OC(=O)c2cc3ccccc3oc2=O)[C@@H](NC(=O)c2ccccc2)c2cc(OCCCO)ccc2N1C(=O)c1ccc2ccccc2n1`, the composite z-score was 0.542 (inactive).

For `CCN(CC)c1ccc(N2CC=CC34O[C@@H]5C=CCCOC(=O)C5[C@H]3C(=O)N(CCCCCCO)[C@@H]4C2=O)cc1` (stereo not given in full), the composite z-score is -0.324 (inactive).

Take `COC(=O)[C@@]1(Cc2ccccc2)[C@H]2c3cc(C(=O)N(C)C)n(Cc4ccsc4Br)c3C[C@H]2CN1C(=O)c1ccccc1`: the composite z-score is 0.486 (inactive).

As for `COCCOC(=O)N1C(=O)[C@@]2(c3ccccc31)[C@H](c1ccccc1OCCO)N1[C@H](c3ccccc3)[C@H](c3ccccc3)OC(=O)[C@H]1[C@@H]2C(=O)N1CCN(c2ncccn2)CC1`, the composite z-score is -0.539 (inactive).

With `O[C@@H](Cc1ccccc1)[C@H]1C2C=CCCC=C2CN1Cc1cccc(Cl)c1` (stereo not given in full), the composite z-score is -0.255 (inactive).

With `COc1cc2c(cc1OC)CN(C(=O)[C@@H]1[C@H]3C(=O)O[C@H](c4ccccc4)[C@H](c4ccccc4)N3[C@H](c3ccccc3OCCO)[C@@]13C(=O)Nc1ccc(C#CCCO)cc13)CC2`, the composite z-score is 0.379 (inactive).

As for `Cc1ccc(S[C@]2(C(=O)O)CC(=O)N(C(C)C)[C@@H]2c2ccc(CO)cc2I)cc1`, the composite z-score is -1.12 (inactive).

Turning to `O=C1O[C@H](c2ccccc2)[C@H](c2ccccc2)N2[C@H]1[C@@H](C(=O)N1CCCCCCC1)[C@]1(C(=O)Nc3ccc(C#CCCO)cc31)[C@H]2c1ccccc1OCCO`, the composite z-score is 0.929 (inactive).

With `C=CCNC(=O)[C@@H]1[C@H]2C(=O)O[C@H](c3ccccc3)[C@H](c3ccccc3)N2[C@H](c2ccc(O)cc2)[C@@]12C(=O)N(C(=O)OCCOC)c1ccc(C#CCNC(N)=O)cc12`, the composite z-score is -1.74 (inactive).

Regarding `O=C(c1ccccc1)N1C(=O)[C@@]2(Cc3ccccc31)N=C(c1ccc(OCCCO)cc1)O[C@H]2c1ccccc1`, the composite z-score was -0.138 (inactive).

As for `C=C(/C(=C/C[C@H](OC(C)=O)c1ccccc1OCCO)c1cnc2ccccc2c1)C(C)C`, the composite z-score is -5.2 (inactive).

As to `CC(C)C(CO)N1C(=O)[C@@H]2C3C(=O)OCCC/C=C\[C@H]3OC23C=CCN(CCN2CCOCC2)C(=O)[C@@H]13` (stereo not given in full), the composite z-score was -3.09 (inactive).

Regarding `CCCC[C@H]1OB(O)C[C@H]2C1=C(COC)C[C@H]1C(=O)N(C)C(=O)[C@H]12`, the composite z-score was -0.682 (inactive).

Regarding `COC(=O)[C@@]1(Cc2ccc(F)cc2)[C@H]2c3cc(C(=O)N(C)C)n(Cc4ccc(Cl)c(C(F)(F)F)c4)c3C[C@H]2CN1C(=O)c1ccccc1`, the composite z-score was 0.117 (inactive).

`COc1ccc(CCNC(=O)[C@@]2(Sc3ccc(C)cc3)CC(=O)N(C3Cc4ccccc4C3)[C@@H]2c2ccc(CO)cc2I)cc1`: the composite z-score was 0.371 (inactive).

As to `CCCC[C@H]1OB(O)C[C@H]2C1=C(COC)Cn1c(=O)n(-c3ccccc3)c(=O)n12`, the composite z-score was -0.485 (inactive).

For `CN(C)CCCCCCNC(=O)[C@@H]1C[C@@H]2C(=O)N[C@@H](Cc3ccccc3)C(=O)N2[C@@H]1c1ccc(O)cc1`, the composite z-score was 0.0288 (inactive).

As for `C=C(COC)/C(=C/C[C@H](OC(C)=O)c1ccc(CO)o1)c1cc(C(=O)OC)ccc1OC`, the composite z-score was -6.52 (inactive).

For the molecule `COC(=O)[C@@]1(Cc2ccc(OC)cc2)[C@@H]2C(=CC(=O)[C@H]2CC(=O)C(=O)N2CCCC2)CN1C(=O)c1ccccc1`, the composite z-score is 1.7 (inactive).

In the case of `Cc1ccc(N2C(=O)c3ccccc3[C@@H](C(=O)NC3CC3)[C@@H]2c2ccc(CO)cc2)nc1`, the composite z-score is -0.162 (inactive).

In the case of `COCCOC(=O)N1C(=O)[C@@]2(c3cc(C#CCC(C(=O)OC)C(=O)OC)ccc31)[C@H](C(=O)Nc1nc3ccccc3s1)[C@H]1C(=O)O[C@H](c3ccccc3)[C@H](c3ccccc3)N1[C@@H]2c1ccccc1OCCO`, the composite z-score is -0.715 (inactive).

Turning to `COCCOC(=O)N1C(=O)[C@@]2(c3cc(C#CCC(C(=O)OC)C(=O)OC)ccc31)[C@H](c1ccccc1OCCO)N1[C@H](c3ccccc3)[C@H](c3ccccc3)OC(=O)[C@H]1[C@@H]2C(=O)NC[C@H](O)c1ccccc1`, the composite z-score is -0.398 (inactive).

With `CCCC[C@@H]1C[C@H]1[C@@H](NC(=O)c1ccccc1)c1ccc(C(=O)OC)cc1`, the composite z-score is -0.265 (inactive).

As to `O=C1[C@@]23C=C(Br)[C@H](C[C@@H]2CCOC3)[C@@]12CO2`, the composite z-score was -0.0887 (inactive).

(Values after PubChem BioAssay.)
